Laboratory results: PubChem BioAssay (Tox21)
Records with an inconclusive call do not appear. Where a call stands in place of a potency, no number is given. Active and inactive are the calls of the source. Unless noted, the call rests on the fitted dose curve; in most records, active means well fitted curve in the direction sought with a large enough effect in the repeat runs; inconclusive means weak or mixed curves; inactive means no such curve, though single readings can be large; an effect the other way counts as inactive or inconclusive.

Assays:
[1] = qHTS assay to identify small molecule agonists of the peroxisome proliferator-activated receptor delta (PPARd) signaling pathway - cell viability counter screen (AID 743211); further: nearly all actives have a fitted effect of over 55% in size
Summary of the method: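 Viability of GeneBLAzer PPARd UAS-bla HEK293H cells was assessed after 17 h compound incubation at 37C, using CellTiter-Glo reagent added after the reporter read and luminescence recorded 30 min later.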

[2] = qHTS assay to identify small molecule antagonists of the peroxisome proliferator-activated receptor delta (PPARd) signaling pathway - cell viability counter screen (AID 743213); further: nearly all actives have a fitted effect of over 50% in size
Summary of the method: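 Viability counter-screen, qHTS format: PPARd-bla HEK293H, L165041 300 nM final, 17 h compound exposure at 37 C, CellTiter-Glo luminescence after 30 min RT.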

[3] = qHTS assay to identify small molecule agonists of the farnesoid-X-receptor (FXR) signaling pathway - cell viability counter screen (AID 743218); further: nearly all actives have a fitted effect of over 45% in size
Summary of the method: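 Viability of FXR-bla HEK 293T cells is measured by ATP-based CellTiter-Glo luminescence following 16 h compound treatment at 37 C and a prior 2 h room-temperature beta-lactamase substrate step.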

[4] = qHTS assay to identify small molecule antagonists of the farnesoid-X-receptor (FXR) signaling pathway - cell viability counter screen (AID 743221; active means well fitted cell-killing curve with a large enough effect in the repeat runs, not every such curve was filed as active; further: nearly all actives have a fitted effect of over 50% in size)
Summary of the method: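 Quantitative HTS of the Tox21 10K library run in parallel with the beta-lactamase reporter read. HEK 293T cells carrying a UAS-driven bla reporter got compound and 50 uM CDCA (final) for 16 h; ATP-based luminescence followed.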

[5] = biological target: Vitamin D3 receptor (Homo sapiens) (UniProt P11473); experiment: qHTS assay to identify small molecule agonists of the vitamin D receptor (VDR) signaling pathway (AID 743222; calls by dose curve)
Summary of the method: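 Fluorescence from cleaved LiveBLAzer B/G FRET substrate served as readout. VDR-bla cells had been treated 16 h at 37C with test compounds in DMSO, following a 4 h settling period, and substrate was loaded for 2 h at RT.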

[6] = biological target: Vitamin D3 receptor (Homo sapiens) (UniProt P11473); experiment: qHTS assay to identify small molecule antagonists of the vitamin D receptor (VDR) signaling pathway (AID 743223; active means well fitted inhibition curve with a large enough effect in the signal ratio in the repeat runs, not every such curve was filed as active; the % refers to the signal ratio)
Summary of the method: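 Fluorescence from LiveBLAzer B/G FRET substrate, read after 2 h at room temperature, reflects beta-lactamase reporter activity in VDR-bla cells treated 16 h at 37C with compounds and agonist 1alpha,25-dihydroxyvitamin D3 (3 nM final).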

[7] = qHTS assay to identify small molecule agonists of the vitamin D receptor (VDR) signaling pathway - cell viability counter screen (AID 743224); further: series mostly up to about 63 µM; nearly all actives have a fitted effect of over 50% in size
Summary of the method: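 Compounds were pin-transferred onto VDR-bla cells plated 4 h earlier; following 16 h incubation at 37C, cell viability was quantified by CellTiter-Glo luminescence after 30 min at room temperature.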

[8] = qHTS assay to identify small molecule antagonists of the vitamin D receptor (VDR) signaling pathway - cell viability counter screen (AID 743225); further: nearly all actives have a fitted effect of over 50% in size
Summary of the method: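 Cells (VDR-UAS-bla HEK 293T) are plated, rested 4 h at 37C, dosed with compound and 3 nM final 1-alpha,25-dihydroxy vitamin D3, and incubated 16 h. Viability is taken from CellTiter-Glo luminescence in the reporter wells.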

[9] = qHTS assay to identify small molecule agonists of the NFkB signaling pathway (AID 1159509; active means well fitted curve in the direction sought with a large enough effect in the signal ratio in the repeat runs, not every such curve was filed as active; the % refers to the signal ratio; further: series mostly up to about 61 µM)
Summary of the method: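 Beta-lactamase reporter assay run in quantitative high-throughput format on an NF-kB-responsive ME-180 line, with 5 hr compound treatment and a FRET-based blue/green fluorescence readout.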

[10] = qHTS assay to identify small molecule agonists of the endoplasmic reticulum stress response signaling pathway (AID 1159516; active means well fitted activation curve with a large enough effect in the signal ratio in the repeat runs, not every such curve was filed as active; the % refers to the signal ratio)
Summary of the method: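 Using a HeLa line with an ESRE-driven beta-lactamase gene, agonist activity was measured by FRET substrate fluorescence (460 and 530 nm emission) after cells were treated with compounds for 5 hr at 37 C and 5% CO2.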

[11] = qHTS assay to identify small molecule agonists of the endoplasmic reticulum stress response signaling pathway - cell viability counter screen (AID 1159517; calls by dose curve)
Summary of the method: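 Cytotoxicity of test compounds toward ESRE-bla HeLa cells was assessed after 5 hr exposure. The luminescent CellTiter-Glo signal was measured 30 min after reagent addition.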

[12] = qHTS assay to identify small molecule antagonists of the retinoid-related orphan receptor gamma (ROR-gamma) signaling pathway - cell viability counter screen (AID 1159520); further: nearly all actives have a fitted effect of over 50% in size; further: potency means the concentration at half of the fitted maximal effect
Summary of the method: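 Tet-on ROR gamma CHO cells (1,000/well) were plated 4 hr, given compounds in DMSO for 2 hr at 37 C, then induced with 1 uM final doxycycline for 16 hr. Viability was read as ATP by CellTiter-Glo luminescence after 30 min.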

[13] = biological target: Nuclear receptor ROR-gamma (Homo sapiens) (UniProt P51449); experiment: qHTS assay to identify small molecule antagonists of the retinoid-related orphan receptor gamma (ROR-gamma) signaling pathway (AID 1159521; further: nearly all actives have a fitted effect of over 50% in size; further: potency means the concentration at half of the fitted maximal effect)
Summary of the method: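 RORγ antagonism is scored from reduced reporter luminescence in Tet-on CHO cells. Induction used 1 uM final doxycycline hyclate for 16 h at 37 C, following a 2 h compound exposure.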

[14] = qHTS assay to identify small molecule agonists of the AP-1 signaling pathway - cell viability counter screen (AID 1159525; calls by dose curve; further: nearly all actives have a fitted effect of over 55% in size)
Summary of the method: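 Each titration point was normalised to DMSO and tetra n-octyl ammonium bromide controls. The read was Cell Titer Glo luminescence after 30 min at RT, following 5 h compound exposure of ME-180 AP-1-bla cells at 37 °C.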

[15] = qHTS assay to identify small molecule agonists of the AP-1 signaling pathway (AID 1159526; calls by dose curve)
[16] = biological target: Bile acid receptor (Homo sapiens) (UniProt Q96RI1); experiment: qHTS assay to identify small molecule antagonists of the farnesoid-X-receptor (FXR) signaling pathway (AID 743217; active means well fitted inhibition curve with a large enough effect in the signal ratio in the repeat runs, not every such curve was filed as active; the % refers to the signal ratio)
Summary of the method: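 Screen of the Tox21 10K library in quantitative HTS format using FXR-UAS-bla HEK 293T reporter cells. Agonist chenodeoxycholic acid, 50 uM final, added with compounds; 16 h incubation at 37 °C; beta-lactamase FRET fluorescence measured.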

[17] = biological target: Bile acid receptor (Homo sapiens) (UniProt Q96RI1); experiment: qHTS assay to identify small molecule agonists of the farnesoid-X-receptor (FXR) signaling pathway (AID 743220; active means well fitted activation curve with a large enough effect in the signal ratio in the repeat runs, not every such curve was filed as active; the % refers to the signal ratio)
Summary of the method: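 FXR-UAS-bla HEK 293T cells carrying a UAS-driven beta-lactamase reporter were plated for 5 h at 37C/5% CO2, then exposed to DMSO-dissolved Tox21 10K compounds for 16 h at 37C. A LiveBLAzer B/G FRET substrate was loaded for 2 h at room temperature before fluorescence reading.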

[18] = biological target: Peroxisome proliferator-activated receptor delta (Homo sapiens) (UniProt Q03181); experiment: qHTS assay to identify small molecule agonists of the peroxisome proliferator-activated receptor delta (PPARd) signaling pathway (AID 743212; calls by dose curve;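 further: HEK293H cells with PPARd UAS beta-lactamase reporter GeneBLAzer system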)
Summary of the method: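 Beta-lactamase reporter read by fluorescence (LiveBLAzer B/G FRET, 2 h, room temperature). Test agents, in DMSO, incubated at 37 C with PPARd-bla HEK293H cells.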

[19] = biological target: Peroxisome proliferator-activated receptor delta (Homo sapiens) (UniProt Q03181); experiment: qHTS assay to identify small molecule antagonists of the peroxisome proliferator-activated receptor delta (PPARd) signaling pathway (AID 743215; active means well fitted inhibition curve with a large enough effect in the signal ratio in the repeat runs, not every such curve was filed as active; the % refers to the signal ratio;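 further: cells stimulated with agonist L165041 at 300 nM final during compound exposure; series mostly up to about 62 µM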)
Summary of the method: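 Plated HEK293H PPARd-bla cells rested 5 h at 37 C and 5% CO2. Compound, then agonist L165041 at 300 nM final, was added; 17 h at 37 C followed. Substrate loading, 2 h room temperature, fluorescence measured.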

[20] = qHTS assay to identify small molecule agonists of the NFkB signaling pathway - cell viability counter screen (AID 1159515; calls by dose curve; further: series mostly up to about 61 µM; nearly all actives have a fitted effect of over 55% in size)
Summary of the method: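 Parallel cytotoxicity counter screen in ME-180 cells carrying an NFkB-response-element beta-lactamase reporter, 2,000 cells/well. Compound exposure lasted 5 hr at 37 C, 5% CO2. Cell viability was quantified by CellTiter-Glo luminescence.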

Bile acid receptor (Homo sapiens), sequence (Q96RI1 whole entry, looked up): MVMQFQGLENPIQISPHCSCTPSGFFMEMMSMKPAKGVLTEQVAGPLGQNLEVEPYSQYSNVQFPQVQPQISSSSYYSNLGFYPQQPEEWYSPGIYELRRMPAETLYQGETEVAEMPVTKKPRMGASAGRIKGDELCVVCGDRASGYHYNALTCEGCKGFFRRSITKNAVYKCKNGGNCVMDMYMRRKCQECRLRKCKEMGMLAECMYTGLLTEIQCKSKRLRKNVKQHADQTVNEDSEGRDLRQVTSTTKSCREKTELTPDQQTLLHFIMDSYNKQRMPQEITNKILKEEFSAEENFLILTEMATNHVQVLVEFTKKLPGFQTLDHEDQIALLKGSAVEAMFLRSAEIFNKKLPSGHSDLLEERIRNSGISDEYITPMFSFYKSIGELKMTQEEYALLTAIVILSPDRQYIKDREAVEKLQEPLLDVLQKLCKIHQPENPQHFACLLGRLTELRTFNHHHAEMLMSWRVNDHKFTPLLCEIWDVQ
Vitamin D3 receptor (Homo sapiens), sequence (P11473 whole entry, looked up): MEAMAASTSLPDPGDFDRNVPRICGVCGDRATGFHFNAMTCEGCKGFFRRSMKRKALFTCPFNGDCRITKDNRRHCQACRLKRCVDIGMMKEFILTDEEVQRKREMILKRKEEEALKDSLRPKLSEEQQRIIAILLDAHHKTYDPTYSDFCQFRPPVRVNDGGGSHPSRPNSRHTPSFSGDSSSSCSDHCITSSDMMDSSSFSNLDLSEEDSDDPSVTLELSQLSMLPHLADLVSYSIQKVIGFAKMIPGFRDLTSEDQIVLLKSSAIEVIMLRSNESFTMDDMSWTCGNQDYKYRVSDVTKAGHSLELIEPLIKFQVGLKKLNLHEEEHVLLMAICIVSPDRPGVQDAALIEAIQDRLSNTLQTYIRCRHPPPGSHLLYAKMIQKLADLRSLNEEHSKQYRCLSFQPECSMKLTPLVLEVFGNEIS
Peroxisome proliferator-activated receptor delta (Homo sapiens), sequence (Q03181 whole entry, looked up): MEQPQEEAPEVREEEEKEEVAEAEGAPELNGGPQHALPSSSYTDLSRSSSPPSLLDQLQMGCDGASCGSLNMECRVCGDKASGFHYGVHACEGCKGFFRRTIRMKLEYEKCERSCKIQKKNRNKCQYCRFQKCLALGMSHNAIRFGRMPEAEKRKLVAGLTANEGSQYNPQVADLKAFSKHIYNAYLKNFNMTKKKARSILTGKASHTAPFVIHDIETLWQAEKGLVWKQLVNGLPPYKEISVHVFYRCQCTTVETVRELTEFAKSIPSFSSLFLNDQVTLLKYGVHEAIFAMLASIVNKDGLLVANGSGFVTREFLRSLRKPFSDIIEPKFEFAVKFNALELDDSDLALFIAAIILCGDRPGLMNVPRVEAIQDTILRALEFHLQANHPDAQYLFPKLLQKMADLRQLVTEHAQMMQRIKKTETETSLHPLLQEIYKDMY

Row | Compound | Potency [1] | outcome [2] | Potency [3] | outcome [4] | outcome [5] | outcome [6] | Potency [7] | outcome [8] | outcome [9] | outcome [10] | Potency [11] | Potency [12] | Potency [13] | Potency [14] | outcome [15] | Potency [16] | outcome [17] | outcome [18] | outcome [19] | outcome [20]
1 | COc1cc2c(cc1OC)[C@@]13CCN4CC5=CCO[C@H]6CC(=O)N2[C@H]1[C@H]6[C@H]5C[C@H]43 | inactive | inactive | inactive | inactive | inactive | inactive | inactive | inactive | inactive | inactive | inactive | inactive | inactive | inactive | inactive | – | – | – | – | –
2 | ClC(Cl)C(Cl)Cl | inactive | inactive | inactive | inactive | – | inactive | – | inactive | inactive | inactive | inactive | inactive | – | inactive | inactive | inactive | inactive | – | – | –
3 | CCNc1nc(NC(C)C)nc(OC)n1 | inactive | inactive | inactive | inactive | – | inactive | inactive | – | inactive | inactive | inactive | inactive | inactive | inactive | inactive | inactive | inactive | inactive | inactive | –
4 | COc1cccc2c1cc([N+](=O)[O-])c1c(C(=O)O)cc3c(c12)OCO3 | inactive | – | inactive | – | – | – | – | – | inactive | inactive | inactive | 43.3 µM (active) | 15.4 µM (active) | inactive | – | – | – | – | – | –
5 | O=C(Cc1ccccc1)OCc1ccccc1 | inactive | inactive | inactive | inactive | inactive | inactive | inactive | inactive | inactive | inactive | inactive | inactive | inactive | inactive | inactive | inactive | inactive | inactive | inactive | –
6 | CSc1ccc(C(=O)C(C)(C)N2CCOCC2)cc1 | – | inactive | inactive | inactive | inactive | inactive | inactive | inactive | inactive | inactive | inactive | inactive | – | – | inactive | inactive | inactive | inactive | inactive | inactive
7 | CN(C)CCc1ccc(O)cc1 | inactive | – | – | inactive | inactive | – | inactive | inactive | inactive | inactive | inactive | inactive | inactive | inactive | inactive | inactive | inactive | inactive | inactive | –
8 | Cc1cc(C)c(C(=O)P(=O)(C(=O)c2c(C)cc(C)cc2C)c2ccccc2)c(C)c1 | inactive | inactive | – | inactive | – | inactive | – | inactive | inactive | inactive | inactive | inactive | – | – | inactive | inactive | inactive | inactive | inactive | inactive
9 | CCCCOP(=O)(O)OCCCC | inactive | inactive | inactive | inactive | – | – | inactive | – | inactive | inactive | inactive | inactive | inactive | inactive | inactive | inactive | inactive | inactive | inactive | –
10 | Nc1cc2c3c(c1)C(c1ccccc1)=N[C@@H](NC(=O)c1cccnc1)C(=O)N3CC2 | – | inactive | inactive | inactive | inactive | – | inactive | inactive | inactive | inactive | inactive | inactive | inactive | inactive | inactive | – | – | inactive | inactive | –
11 | CC(N)=S | inactive | inactive | inactive | inactive | inactive | inactive | inactive | – | inactive | inactive | inactive | inactive | inactive | inactive | inactive | inactive | inactive | inactive | inactive | –
12 | COC(=O)c1ccccc1S(=O)(=O)NC(=O)Nc1nc(C)cc(C)n1 | inactive | inactive | inactive | inactive | – | inactive | inactive | inactive | inactive | inactive | inactive | inactive | – | inactive | inactive | – | – | – | – | –
13 | CCOC(=O)CP(=O)(OCC)OCC | inactive | inactive | inactive | inactive | – | – | inactive | inactive | inactive | inactive | inactive | inactive | inactive | inactive | inactive | inactive | inactive | inactive | inactive | –
14 | CCC(=O)C(CCN(C)C)(c1ccccc1)c1ccccc1 | inactive | inactive | inactive | inactive | inactive | inactive | – | inactive | inactive | inactive | inactive | inactive | inactive | inactive | – | – | – | inactive | inactive | –
15 | CCOP(=S)(OCC)Oc1nc(Cl)n(C(C)C)n1 | – | – | inactive | inactive | inactive | inactive | – | – | inactive | inactive | inactive | inactive | inactive | inactive | inactive | – | – | – | – | –
16 | CCC1(c2ccccc2)C(=O)NC(=O)NC1=O | inactive | inactive | inactive | inactive | – | inactive | inactive | – | – | inactive | inactive | inactive | inactive | inactive | inactive | – | – | inactive | inactive | inactive
17 | COc1ncc(F)c2nc(S(=O)(=O)Nc3c(F)cccc3F)nn12 | inactive | inactive | inactive | inactive | – | – | inactive | inactive | inactive | inactive | inactive | inactive | inactive | inactive | inactive | – | – | inactive | inactive | –
18 | CCCCCCBr | inactive | – | – | inactive | inactive | inactive | – | inactive | inactive | inactive | inactive | inactive | – | inactive | inactive | – | – | – | – | –
19 | ClC(Br)Br | inactive | inactive | inactive | inactive | – | – | inactive | – | inactive | inactive | inactive | inactive | inactive | inactive | inactive | inactive | inactive | inactive | inactive | –
